Calls of active or inactive are those of the source.
Key:
[1] = tested on: Plasmodium falciparum Sir2 (PF13_0152, Sir2A); experiment: Plasmodium falciparum Sir2A binding compounds – biochemical, small-molecule microarray, 635 nm fluorescence, primary screen (AID 1098); details: fluorescence 635 nm, higher = more signal;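 also: score merges spot fluorescence intensity with its signal-to-noise ratio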
[2] = probe aDKK1 binding to arrayed compounds – biochemical, biotinylated probe, 635/667 nm fluorescence, primary screen (AID 1099); details: small-molecule microarray, higher = more signal;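 also: score merges 667nm spot fluorescence with signal to noise across triplicate slides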
[3] = probe aCHRDL2 binding to arrayed compounds – biochemical, biotinylated probe, 635/667 nm fluorescence, primary screen (AID 1100); details: small-molecule microarray, higher = more signal
[4] = change in splice reporter luminescence, either direction, cell-based, HEK293, spliceosome inhibition project, primary screen (AID 1101); details: HEK293 splicing luciferase reporter, 24 h, higher = more signal, called active from +8 up or from −8 down;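 also: HEK293 cells carrying a splicing-competent luciferase reporter gene; test concentration not given here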
[5] = molecular target: Fibroblast growth factor 10 (Homo sapiens) (UniProt O15520); experiment: compounds binding fibroblast growth factor 10 – biochemical, small-molecule microarray, 635 nm fluorescence, primary screen (AID 1102); details: FGF10 binding, fluorescence 635 nm, higher = more signal
Chain of Fibroblast growth factor 10 (Homo sapiens) (O15520 whole entry, looked up): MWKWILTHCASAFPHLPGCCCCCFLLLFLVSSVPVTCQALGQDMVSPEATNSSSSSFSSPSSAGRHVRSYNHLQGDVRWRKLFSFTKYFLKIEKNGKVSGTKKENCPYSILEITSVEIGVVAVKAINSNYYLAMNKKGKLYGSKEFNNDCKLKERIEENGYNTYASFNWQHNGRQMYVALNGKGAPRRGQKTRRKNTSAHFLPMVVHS

[6] = tested on: glycogen synthase kinase-3 (GSK3A per assay name; protocol says GSK3B); experiment: compounds binding glycogen synthase kinase-3 – biochemical, small-molecule microarray, 635 nm fluorescence, GSK3A, primary screen (AID 1103); details: fluorescence 635 nm, higher = more signal; also: the record names both GSK3A and GSK3B
[7] = molecular target: Epidermal growth factor receptor (Homo sapiens) (UniProt P00533); experiment: compounds binding epidermal growth factor receptor – biochemical, small-molecule microarray, 635 nm fluorescence, primary screen (AID 1104); details: EGFR binding, higher = more signal;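 also: score merges 667 nm emission intensity with spot signal to noise over triplicate slides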
Chain of Epidermal growth factor receptor (Homo sapiens) (P00533 whole entry, looked up): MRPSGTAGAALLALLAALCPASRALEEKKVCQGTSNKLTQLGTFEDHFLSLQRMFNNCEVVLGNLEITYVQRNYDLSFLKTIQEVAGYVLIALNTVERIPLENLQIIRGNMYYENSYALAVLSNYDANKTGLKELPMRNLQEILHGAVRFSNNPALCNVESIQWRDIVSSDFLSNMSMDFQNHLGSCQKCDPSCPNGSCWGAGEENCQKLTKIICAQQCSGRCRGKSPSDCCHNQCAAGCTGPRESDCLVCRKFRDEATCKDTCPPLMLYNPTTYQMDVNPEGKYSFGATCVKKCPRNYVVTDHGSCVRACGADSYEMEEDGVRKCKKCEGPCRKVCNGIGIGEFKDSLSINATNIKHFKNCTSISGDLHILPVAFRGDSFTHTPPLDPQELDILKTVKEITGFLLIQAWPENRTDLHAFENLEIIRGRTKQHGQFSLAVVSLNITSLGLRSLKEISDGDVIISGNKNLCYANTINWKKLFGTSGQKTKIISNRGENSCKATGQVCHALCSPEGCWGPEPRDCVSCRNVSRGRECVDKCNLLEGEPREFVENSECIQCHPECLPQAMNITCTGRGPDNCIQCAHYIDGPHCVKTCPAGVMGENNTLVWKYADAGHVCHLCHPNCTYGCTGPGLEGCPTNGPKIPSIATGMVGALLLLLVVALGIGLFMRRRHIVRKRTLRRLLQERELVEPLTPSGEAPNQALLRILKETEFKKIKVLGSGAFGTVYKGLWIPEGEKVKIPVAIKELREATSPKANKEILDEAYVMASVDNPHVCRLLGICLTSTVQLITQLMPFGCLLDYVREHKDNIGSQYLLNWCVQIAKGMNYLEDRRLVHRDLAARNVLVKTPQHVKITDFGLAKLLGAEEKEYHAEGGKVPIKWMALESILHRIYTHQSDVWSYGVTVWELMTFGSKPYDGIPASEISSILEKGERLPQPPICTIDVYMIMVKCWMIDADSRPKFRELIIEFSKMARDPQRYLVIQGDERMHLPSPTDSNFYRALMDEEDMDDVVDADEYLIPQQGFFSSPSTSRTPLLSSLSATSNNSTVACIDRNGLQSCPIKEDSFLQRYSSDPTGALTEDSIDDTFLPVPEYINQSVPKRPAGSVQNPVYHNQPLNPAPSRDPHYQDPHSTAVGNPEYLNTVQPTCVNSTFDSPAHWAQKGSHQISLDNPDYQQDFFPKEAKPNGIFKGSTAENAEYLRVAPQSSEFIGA

[8] = molecular target: Follistatin-related protein 3 (Homo sapiens) (UniProt O95633); experiment: compounds binding follistatin-related protein 3 – biochemical, small-molecule microarray, 635 nm fluorescence, primary screen (AID 1105); details: FSTL3 binding, higher = more signal;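 also: score merges emission near 667 nm and signal to noise per printed spot across three slides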
Chain of Follistatin-related protein 3 (Homo sapiens) (O95633 whole entry, looked up): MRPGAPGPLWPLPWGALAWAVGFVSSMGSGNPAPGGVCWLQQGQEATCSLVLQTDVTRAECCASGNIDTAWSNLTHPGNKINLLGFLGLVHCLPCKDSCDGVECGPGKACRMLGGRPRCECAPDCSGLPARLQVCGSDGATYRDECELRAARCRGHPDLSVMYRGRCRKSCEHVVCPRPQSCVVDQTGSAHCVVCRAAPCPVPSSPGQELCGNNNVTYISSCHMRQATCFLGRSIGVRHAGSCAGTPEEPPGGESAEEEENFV

[9] = molecular target: Dickkopf-related protein 1 (Homo sapiens) (UniProt O94907); experiment: small molecules binding DKK1 protein – biochemical, small-molecule microarray, 635 nm fluorescence scan, primary screen (AID 1106); details: higher = more signal;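 also: score merges emission near 667 nm with signal to noise over three replicate slides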
Chain of Dickkopf-related protein 1 (Homo sapiens) (O94907 whole entry, looked up): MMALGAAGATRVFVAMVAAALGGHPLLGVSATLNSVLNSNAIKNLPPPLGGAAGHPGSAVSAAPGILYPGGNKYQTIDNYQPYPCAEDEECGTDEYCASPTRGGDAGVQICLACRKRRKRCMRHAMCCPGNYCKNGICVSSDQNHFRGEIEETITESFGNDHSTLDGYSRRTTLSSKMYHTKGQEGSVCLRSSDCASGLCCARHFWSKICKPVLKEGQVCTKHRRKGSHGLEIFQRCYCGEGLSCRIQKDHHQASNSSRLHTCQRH

[10] = tested on: Inhibin beta A chain (activin A); experiment: small molecules binding activin A – biochemical, small-molecule microarray, 635 nm fluorescence scan, primary screen (AID 1107); details: INHBA, higher = more signal;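 also: mouse activin A protein probed at 4.33 µg/mL on printed slides; score merges bound-protein fluorescence near 667 nm with spot signal-to-noise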
[11] = tested on: Human papillomavirus type 1a protein E7 (residues 44-93); experiment: small molecules binding HPV E7 44-93 – biochemical, small-molecule microarray, residues 44-93, 635 nm fluorescence, primary screen (AID 1108); details: fluorescence 635 nm, higher = more signal;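 also: E7 fragment applied at 1 µg/mL in TBST for 1 h at 4 C; score combines spot fluorescence with its signal to noise ratio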
[12] = hepatitis C replication reporter changes, two-sided – Huh7 cells, luciferase reporter, HCV replication inhibitor project, primary screen (AID 1109); details: Huh7 HCV replicon luciferase reporter, 48 h; higher = more signal;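 also: huh7 hepatoma cells harbouring a luciferase neomycin HCV replicon reporter; luciferase luminescence as measure of HCV replicon replication; test concentration not given here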
[13] = molecular target: Left-right determination factor 2 (Homo sapiens) (UniProt O00292); experiment: small molecules binding LEFTY2 protein – biochemical, small-molecule microarray, 635 nm fluorescence scan, primary screen (AID 1110); details: higher = more signal
Chain of Left-right determination factor 2 (Homo sapiens) (O00292 whole entry, looked up): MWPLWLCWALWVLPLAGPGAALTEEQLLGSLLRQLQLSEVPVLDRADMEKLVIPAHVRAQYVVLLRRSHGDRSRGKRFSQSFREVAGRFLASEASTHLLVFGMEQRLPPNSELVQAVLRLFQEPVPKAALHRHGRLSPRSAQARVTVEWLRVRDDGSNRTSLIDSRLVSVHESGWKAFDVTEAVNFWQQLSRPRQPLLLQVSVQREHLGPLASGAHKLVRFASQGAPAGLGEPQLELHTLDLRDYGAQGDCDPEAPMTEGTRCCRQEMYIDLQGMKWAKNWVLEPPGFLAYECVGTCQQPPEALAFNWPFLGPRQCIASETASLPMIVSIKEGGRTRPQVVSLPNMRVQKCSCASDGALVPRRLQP

[14] = molecular target: Calmodulin-1 (Homo sapiens) (UniProt P0DP23); experiment: small molecules binding calmodulin-1 with EGTA – biochemical, small-molecule microarray, Cy5-labelled CALM1, profiling panel (AID 1111); details: Cy5-CALM1 binding fluorescence, higher = more signal;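 also: labelled calmodulin applied in Tris saline Tween buffer holding calcium plus EGTA and DTT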
[15] = molecular target: Calmodulin-1 (Homo sapiens) (UniProt P0DP23); experiment: small molecules binding Ca-loaded calmodulin-1 – biochemical, small-molecule microarray, Cy5-labelled CALM1, plus calcium, artefact control for SMM control-protein annotation, profiling panel (AID 1112); details: Cy5-CALM1 binding fluorescence, higher = more signal;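 also: score merges spot fluorescence with signal to noise from triplicate slides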
[16] = probe aWnt5a binding to arrayed compounds – biochemical, biotinylated probe, 635/667 nm fluorescence, primary screen (AID 1113); details: small-molecule microarray, higher = more signal;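 also: score merges 667 nm fluorescence intensity with signal-to-noise per printed feature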
[17] = probe aShh binding to arrayed compounds – biochemical, biotinylated probe, 635/667 nm fluorescence, primary screen (AID 1114); details: small-molecule microarray, higher = more signal;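 also: probe is biotin-labelled aShh protein from a stem cell growth factor screen; measures binding of labelled protein to compounds printed on the slide; score merges feature fluorescence at 667 nm with signal-to-noise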
[18] = probe aNog binding to arrayed compounds – biochemical, biotinylated probe, 635/667 nm fluorescence, primary screen (AID 1115); details: small-molecule microarray, higher = more signal;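 also: probe is biotinylated aNog protein used at 0.15 µg/mL for 1 h at 4 C; z-score combines 667 nm fluorescence of each spot with its signal to noise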
[19] = molecular target: Torsin-1A-interacting protein 1 (Homo sapiens) (UniProt Q5JTV8); experiment: compound microarray binding of lysate hLAP1 – cell lysate, small-molecule microarray, COS7 lysate, 635/667 nm fluorescence, primary screen (AID 1116); details: 635 nm fluorescence, higher = more signal
Chain of Torsin-1A-interacting protein 1 (Homo sapiens) (Q5JTV8 whole entry, looked up): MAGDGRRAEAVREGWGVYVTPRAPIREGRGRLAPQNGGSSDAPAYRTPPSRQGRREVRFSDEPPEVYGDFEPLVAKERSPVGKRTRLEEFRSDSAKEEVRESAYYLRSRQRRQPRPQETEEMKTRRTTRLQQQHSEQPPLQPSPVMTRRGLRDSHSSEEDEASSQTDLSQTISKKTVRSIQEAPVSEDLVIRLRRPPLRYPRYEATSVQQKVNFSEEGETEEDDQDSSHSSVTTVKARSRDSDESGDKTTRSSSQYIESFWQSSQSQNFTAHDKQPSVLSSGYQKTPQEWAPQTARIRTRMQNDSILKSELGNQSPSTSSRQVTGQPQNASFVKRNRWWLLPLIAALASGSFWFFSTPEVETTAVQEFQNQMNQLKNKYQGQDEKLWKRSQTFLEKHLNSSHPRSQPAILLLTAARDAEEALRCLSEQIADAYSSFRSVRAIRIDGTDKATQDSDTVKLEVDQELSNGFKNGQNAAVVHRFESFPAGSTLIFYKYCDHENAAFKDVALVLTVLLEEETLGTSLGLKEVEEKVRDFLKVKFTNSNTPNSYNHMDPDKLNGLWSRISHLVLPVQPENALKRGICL

[20] = molecular target: Alpha-bungarotoxin (Bungarus multicinctus) (UniProt P60615); experiment: compounds binding labelled alpha-BTX control protein – biochemical, small-molecule microarray, Alexa647 label, 635/667 nm fluorescence, artefact control for SMM control protein annotation, profiling panel (AID 1117); details: alpha-BTX-A647 binding fluorescence, higher = more signal
Chain of Alpha-bungarotoxin (Bungarus multicinctus) (P60615 whole entry, looked up): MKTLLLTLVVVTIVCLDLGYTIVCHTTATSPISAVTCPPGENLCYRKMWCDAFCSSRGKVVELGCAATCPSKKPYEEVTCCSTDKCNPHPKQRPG

SMILES | composite z-score [1] | composite z-score [2] | composite z-score [3] | z-score [4] | composite z-score [5] | composite z-score [6] | composite z-score [7] | composite z-score [8] | composite z-score [9] | composite z-score [10] | composite z-score [11] | z-score [12] | composite z-score [13] | composite z-score [14] | composite z-score [15] | composite z-score [16] | composite z-score [17] | composite z-score [18] | composite z-score [19] | composite z-score [20]
NCCCCCCNC(=O)[C@H]1C[C@H]2C(=O)N[C@@H](Cc3ccccc3)C(=O)N2[C@H]1c1ccc(O)cc1 | 1.3 | 0.21 | 0.456 | -1.23 (inactive) | -0.0657 | 0.481 | 0.92 | 0.533 | 0.232 | 1.1 | 0.74 | 0.914 | 0.338 | 1.44 | 1.17 | -0.0033 | -0.1 | -0.0496 | 1.21 | 1.55
O=c1cccc(-c2ccc(C(F)(F)F)cc2)o1 | -0.426 | -0.0458 | 0.239 | 0.0423 (inactive) | -0.46 | -0.762 | -0.215 | -0.936 | -0.572 | 0.339 | -1.57 | 0.587 | -0.534 | -0.271 | 0.238 | -0.0685 | 0.163 | -0.0446 | -0.333 | -0.364
C[C@@H]1ON(c2ccc(C(=O)OC(C)(C)C)cc2)[C@H](c2ccc(Br)cc2)[C@H]1C(=O)N1C(=O)OC[C@H]1Cc1ccccc1 | 0.992 | -0.0749 | -0.17 | -0.65 (inactive) | 1.17 | 1.31 | 0.701 | 1.21 | 1.11 | -0.109 | 1.38 | 1.05 | 0.498 | 0.79 | -0.115 | -0.0643 | -0.138 | 0.25 | 0.323 | 0.544
CCOC(=O)C1=CC[C@@H](c2ccccc2C(F)(F)F)N(S(=O)(=O)c2ccc(C)cc2)C1 | 1.23 | 1.27 | 1.18 | -2.27 (inactive) | 1.18 | 0.914 | 0.29 | 1.12 | -0.144 | 0.685 | 0.648 | -2.98 | 0.613 | 2.07 | 1.07 | 0.274 | 0.584 | -0.395 | 1.5 | 1.49
CC(C)N1C(=O)[C@@]2(c3ccc([N+](=O)[O-])cc3)CC(=O)N(C3CCCCC3)[C@@H]2c2ccc(CO)cc21 | 0.29 | -0.227 | -0.173 | 0.403 (inactive) | 0.269 | 0.172 | -0.137 | 0.656 | 0.501 | 0.859 | -0.242 | 0.711 | 0.11 | -0.561 | -0.593 | -0.1 | -0.0553 | -0.305 | 0.214 | 0.329
CCOc1cc(C(O)C2C=CC3C(=O)N(C4CCCCC4)C(=O)C3N2Nc2ccc(OC)cc2)ccc1O (stereo not given) | 0.692 | -0.0443 | 0.913 | -0.556 (inactive) | 0.423 | 1.21 | 0.388 | 0.741 | 0.105 | 0.959 | 1.41 | -0.352 | 0.208 | 1.13 | 0.505 | 0.0182 | 0.06 | 0.796 | 0.327 | 1.64
CCCCC(=C=CC[C@@H](O)c1ccc(OCCO)cc1)C[C@@H](O)COCc1ccccc1 | 1.27 | -0.338 | -0.212 | -0.784 (inactive) | 1.01 | -0.0016 | -0.3 | 0.245 | 0.111 | 0.856 | -0.548 | -1.45 | 0.141 | -0.686 | -0.244 | 0.0044 | 0.0796 | -0.213 | 1.89 | -0.324
COC(=O)c1c(CC[C@@H](CO)NC(=O)N[C@H](Cn2cc(-c3ccccc3C)nn2)C(C)C)oc(C(C)=O)c1C(=O)OC | 0.404 | -0.177 | -0.076 | -1.71 (inactive) | 0.289 | -0.79 | -0.937 | -0.806 | -0.482 | -0.252 | -0.794 | -0.515 | -0.645 | -0.0696 | -0.637 | -0.169 | -0.0553 | 0.0099 | 0.441 | 0.879
C[C@@H](OCc1ccccc1)C1NC(=O)[C@@]23C(=O)N[C@@H](Cc4ccccc4)C2[C@H](C)[C@@]2(C)O[C@H]2C3/C=C/C/C=C\CNC(=O)CNC1=O (stereo not given in full) | 1.4 | -0.354 | -0.217 | 0.848 (inactive) | -0.389 | -0.764 | -0.497 | -0.467 | -0.166 | 1.57 | -0.816 | -0.712 | 0.367 | -1.15 | -1.02 | -0.199 | -0.179 | -0.323 | -0.143 | -1.56
CCOC(=O)[C@H]1C/C=C/C[C@H](C(=O)OCC)C(=O)O[C@H]2[C@@H](OC)O[C@H](CO)[C@@H](OC(=O)CCc3ccccc3)[C@@H]2OC1=O | 0.254 | -0.41 | 0.128 | -0.389 (inactive) | -0.785 | -1.46 | -0.741 | -1.53 | -0.315 | 0.334 | -0.431 | -1.85 | -1.59 | -0.381 | 0.367 | -0.184 | -0.0937 | 1.47 | 0.162 | -0.187
C=CC[C@]12N=C(c3ccc(OCCCO)cc3)O[C@H]1c1ccccc1N(C)C2=O | 1.24 | 0.765 | 0.864 | -1.06 (inactive) | 0.597 | 1.3 | 0.177 | 0.472 | 0.334 | 1.3 | 0.871 | -1.57 | 0.0374 | 0.287 | -0.274 | 0.0169 | 0.287 | 1.99 | 1.41 | 0.707
CC(C)c1ccc(NN2C(C(O)c3ccco3)C=CC3C(=O)N(c4ccccc4)C(=O)C32)cc1 (stereo not given) | 1.02 | 0.978 | 1.09 | 0.165 (inactive) | 0.783 | 1.3 | 0.0401 | 1.22 | 0.191 | 1.14 | 0.729 | 3.21 | 0.183 | 2.07 | 0.941 | 0.0629 | 0.279 | 1.47 | 0.93 | 2.69
